Reference: ChEMBL document CHEMBL1157539, “Thousands of chemical starting points for antimalarial lead identification” (Nature, 2010)

Experiments:
Format in all cases: functional
Plasmodium falciparum [1] = assay: GSK_TCMDC: Inhibition of Plasmodium falciparum 3D7 in whole red blood cells, using parasite LDH activity as an index of growth. Test compounds present at 2uM
Plasmodium falciparum [2] = assay: GSK_TCMDC: Inhibition of Plasmodium falciparum Dd2 in whole red blood cells, using parasite LDH activity as an index of growth. Test compounds present at 2uM
HepG2 = assay: GSK_TCMDC: Percent inhibition of human HepG2 cell line. Test compounds present at 10uM.

Compound | Inhibition (Plasmodium falciparum [1]) | Inhibition (Plasmodium falciparum [2]) | Inhibition (HepG2)
CC(=O)N1N=C(c2ccc(Cl)cc2)Sc2c1nc(-c1ccccc1)n2C(C)=O | 100% | 81% | 0%
Fc1ccc2[nH]c(-c3cccc(-c4ccc(CNCC5CCCO5)cc4)c3)nc2c1.O=C(O)C(F)(F)F (stereo unspecified) | 100% | 98% | 36%
NC(=O)c1ccc(C(=O)Nc2cccc(-c3csc(-c4nc5ccccc5[nH]4)c3)c2)cc1 | 100% | 35% | 14%
O=C(O)C(F)(F)F.c1cncc(CCNCc2cccc(-c3ccc(-c4nc5ccccc5[nH]4)s3)c2)c1 | 100% | 97% | 8%
O=C(Nc1ccc(Cl)cc1)c1cccc2nc(C(F)(F)F)[nH]c12 | 93% | 98% | 84%
Nc1ccc(-c2nc3cc(C4=N[C@H]5CCCC[C@H]5N4)ccc3o2)cc1[N+](=O)[O-] | 95% | 33% | 16%
CCOc1ncccc1CN1CCC(N2CCc3cc(NC(=O)c4ccco4)ccc32)C1 (stereo unspecified) | 90% | 94% | 3%
Cc1[nH]c(C)c(-c2ccc(-c3ccc(OC(F)(F)F)cc3)cc2)c(=O)c1Cl | 98% | 97% | 24%
Cc1ccc(O)c(-c2cc(C(=O)Nc3ccc(S(=O)(=O)N4CCCCCC4)cc3)[nH]n2)c1 | 100% | 80% | 25%
Cl.Fc1ccc2ncc(Cl)c(CCN3CCC(NCc4cc5c(cn4)OCCO5)CC3)c2c1 | 93% | 20% | 24%
CCC(=O)Nc1cc(=O)[nH]c2nc(-c3ccc(Cl)cc3)nn12 | 84% | 62% | 3%
COc1ccc(Nc2ncc3c(-c4cccc(NC(=O)Cc5cccc(O)c5)c4)c[nH]c3n2)cc1OC | 100% | 96% | 44%
COc1ccc(Nc2ncc3c(-c4cccc(NC(=O)c5ccc(N)cc5)c4)c[nH]c3n2)cc1OC | 84% | 31% | 83%
CCOC(=O)CC[C@H](NC(=O)c1ccc(NS(=O)(=O)c2ccc(-c3cnc(N)[nH]c3=O)cc2)cc1)C(=O)OCC | 95% | 2% | 5%
Cc1cc(N[C@@H](Cc2ccccc2)C(=O)NC2CCCC2)nc(NCc2ccccc2C)n1.O=C(O)C(F)(F)F | 91% | 20% | 2%
N#Cc1ccc2c(c1)CN(C1CCC(NC(=O)c3cc(-c4ccc(Cl)cc4)cs3)CC1)CCC2 (stereo unspecified) | 100% | 99% | 36%
CCC(C)OC(=O)C1=C(C)NC2=C(C(=O)CC(c3ccc(OC)c(OC)c3)C2)C1c1ccc(O)cc1 (stereo unspecified) | 100% | 97% | 3%
COc1ccc(CN2CCC(NCc3cccc(-n4ccnc4)c3)CC2)cc1.O=C(O)C(F)(F)F | 100% | 93% | 10%
O=C(O)C(F)(F)F.c1ccc(C2CCN(Cc3ccc(-c4c[nH]c5nc(NC6CCCC6)ncc45)cc3)CC2)cc1 | 82% | 9% | 39%

Compound | Inhibition (Plasmodium falciparum [1]) | Inhibition (Plasmodium falciparum [2]) | Inhibition (HepG2)
O=C(NCc1ccccc1)Nc1ccc(-c2cccc(-c3nc4cc(C(F)(F)F)ccc4[nH]3)c2)cc1 | 97% | 23% | 56%
Clc1ccc(-c2[nH]c3ccccc3c2CN2CCC(N3CCCCC3)CC2)cc1 | 93% | 15% | 5%
CCCOc1cccc(C(=O)N[C@@H](Cc2ccccc2)[C@H](O)CNCc2cccc(OC)c2)c1 | 100% | 18% | 14%
Cc1cc(=NN=Cc2ccccc2F)c2cc(C(F)(F)F)ccc2[nH]1 | 100% | 67% | 5%
CCCCOP(=O)(OCCCC)C(=Cc1ccc(O)c2ccccc12)P(=O)(OCCCC)OCCCC | 84% | 64% | 1%
Cc1cc(C2CCN(CCCCNC(=O)c3ccc(-c4ccc(C(F)(F)F)cc4)cc3)CC2)c(C)cc1OCC#N | 100% | 58% | 40%
O=C(O)C(F)(F)F.O=C(O)Cc1ccc(-c2c[nH]c3ncc(-c4cccc5ncccc45)cc23)cc1 | 95% | 0% | 7%
COc1cccc2c(N/N=C/c3ccc([N+](=O)[O-])cc3)ccnc12 | 92% | 16% | 25%
Cc1cc(O)c(-c2cccc(Oc3ccc(Cl)cc3)c2)c(C)n1 | 96% | 95% | 0%
O=C(O)C(F)(F)F.OC1(Cc2ccccc2)CCN(Cc2cccc(-c3c[nH]c4nc(NC5CCCC5)ncc34)c2)CC1 | 96% | 35% | 45%
CCNc1cc(CCCC(=O)OCC)nc(Nc2ccc(C)cc2)n1.O=C(O)C(F)(F)F | 100% | 63% | 17%
CCCCCN1CCCC(CNS(=O)(=O)c2cccc(C(=O)Nc3ccc(C(F)(F)F)cc3)c2)C1.O=C(O)C(F)(F)F (stereo unspecified) | 96% | 2% | 27%
CC(=O)Nc1nc(C(=O)Nc2ccc(-c3ccc(-c4nc5cc(F)ccc5[nH]4)cc3)cc2)cs1 | 100% | 33% | 17%
Br.CCc1ccccc1OCCCON1C(=N)N=C(N)NC1(C)C | 95% | 97% | 77%
COc1ccc2nccc([C@@H](O)CN3CCC(NC[C@H](Cc4ccccc4)NC(=O)OC(C)(C)C)CC3)c2c1.O=C(O)C(=O)O | 98% | 86% | 18%
CCn1c(Cc2ccccc2)nnc1SCC(=O)N1c2ccccc2Sc2ccccc21 | 99% | 96% | 0%
O=C(O)C(F)(F)F.O=S(=O)(/C=C/c1ccccc1)N(Cc1ccc(-c2ccc(CNCCOc3ccccc3)cc2)cc1)CC1CCCCN1 (stereo unspecified) | 99% | 95% | 99%
CCCCNCC(O)COc1ccccc1-c1ccc(N/N=C/c2cccc3ccccc23)nn1 (stereo unspecified) | 99% | 8% | 38%
Cc1ccc(NC(=O)Nc2ccc(Cn3ncc(N4CCCNCC4)c(Cl)c3=O)cc2)cc1.O=C(O)C(F)(F)F | 84% | 13% | 35%

Compound | Inhibition (Plasmodium falciparum [1]) | Inhibition (Plasmodium falciparum [2]) | Inhibition (HepG2)
Cc1cc(N(C)C)nc(Nc2ccc(NC(=O)C(C)Oc3ccccc3)cc2)n1 (stereo unspecified) | 98% | 30% | 2%
O=S(=O)(c1ccc(NC(S)=NN=Cc2ccccn2)cc1)N1CCCCC1 | 98% | 56% | 43%
Cc1c(F)cc(C(=O)NC2CC2)cc1-c1ccc2c(c1)c(C)nn2S(=O)(=O)c1cccs1 | 91% | 92% | 34%
Cn1nc(-c2ccc(S(=O)(=O)N3CCC(CCN4CCC(c5c[nH]c6ccccc56)CC4)CC3)s2)cc1C(F)(F)F | 94% | 22% | 40%
CCC[C@@H]([C@@H](CC1CCCCC1)C(=O)N[C@H](C(=O)Nc1nccs1)C(C)(C)SCCNC(=O)OCC)N(O)C=O | 99% | 98% | 45%
Cl.O=c1cc(NCCCNCc2cc3ccc(Br)cc3s2)[nH]c2ccccc12 | 92% | 8% | 18%
O=C(O)C(F)(F)F.OC1CCCN(Cc2cccc(-c3ccc(-c4nc5ccccc5[nH]4)cc3)c2)C1 (stereo unspecified) | 85% | 16% | 25%
CCOc1cc(C)ccc1N(C1CCN(CCCCNC(=O)c2ccc(-c3ccc(C(F)(F)F)cc3)cc2)CC1)S(=O)(=O)c1ccccc1 | 88% | 85% | 14%
O=C(C=Cc1ccc(Cl)c(Cl)c1)NCCCCCN1CCC(CCNC(=O)c2sc3ccccc3c2Cl)CC1 | 88% | 6% | 27%
C[C@H](Nc1c(Nc2ccc3[nH]ccc3c2)c(=O)c1=O)C1CCCCC1 | 96% | 11% | 7%
c1ccc(CN2CCC(NCc3ccc(-c4cncc5ccccc45)cc3)CC2)cc1 | 98% | 19% | 21%
CCOc1ccc(-c2nonc2NC(=O)c2cccs2)cc1OCC | 100% | 100% | 6%
c1ccc(CN2CCC(Nc3ccc(-c4c[nH]nc4-c4ccccn4)nc3)CC2)cc1 | 97% | 23% | 1%
CCN(c1ccccc1)S(=O)(=O)c1ccc(NC(=O)c2cc(-c3cc(C)ccc3O)n[nH]2)cc1 | 99% | 55% | 49%
Cc1cccc2nc(-c3ccc(-c4cccc(CN5CCCC5CN)c4)s3)[nH]c12.O=C(O)C(F)(F)F (stereo unspecified) | 91% | 45% | 20%
O=S(=O)(c1cc(Cl)sc1Cl)N(CCC(O)(C(F)(F)F)C(F)(F)F)Cc1cccc(O)c1 | 98% | 97% | 0%
Cc1cc(N[C@@H](Cc2ccccc2)C(=O)NCCCOC(C)C)nc(NCC2CCCCC2)n1.O=C(O)C(F)(F)F | 94% | 25% | 17%
COc1cc(C)cc(CN2CCC(Cc3ccccc3)CC2)c1O | 97% | 94% | 35%
Fc1c(CNCC2CCN(CC3CCCCC3)CC2)cccc1C(F)(F)F.O=C(O)C(F)(F)F | 93% | 7% | 35%
